Data reported in PubChem BioAssay (EPA / NIEHS).
Several values for one entry are separate records, joined by “and”; a condition that tells them apart may be missing. Identical values can stand only once. A structure can be active in one record and inactive in another. Activity calls are given as the source filed them. How the source made its calls: active means hit-call score of the fitted dose curve at least 0.9, where 1 is the maximum; inactive means score below 0.9.

Read-out: Tissue plasminogen activator (tPA), PLAT (gene 5327)
Assay: BSK_BE3C_tPA: BioMAP Diversity Plus: BE3C Assay for Tissue plasminogen activator (tPA) Biomarker Activity (AID 2283041);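 on outcome: tPA level quantified by ELISA one day after compound addition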
Conditions: primary human bronchial epithelial cells; actives raise or lower the signal
Summary of the method: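 Bidirectional curve fitting relative to DMSO defined activity, with tPA detected by ELISA in chemically treated human bronchial epithelial primary cells at 24 hours.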

| SMILES | outcome | AC50 |
| --- | --- | --- |
| CCCCCCCCCCCCCCCS(=O)(=O)Oc1ccccc1 | inactive | – |
| CCN(CC)CCNc1ccc(CNC=O)c2sc3ccc(OC)cc3c(=O)c12 | inactive | – |
| CCCOc1sc(C(=O)N2CCC(c3cc(CN)ccc3F)CC2)c(C)c1Br | – | 5.19 µM (active) |
| OCCC(F)(F)C(F)(F)C(F)(F)C(F)(F)C(F)(F)C(F)(F)C(F)(F)C(F)(F)F | inactive | 11.6 µM (active) and 14 µM (active) |
| c1ccc2cc3c(ccc4ccccc43)cc2c1 | inactive | – |
| CC(O)CO (stereo not given) | inactive | – |
| C=C(C)C(=O)OCCC(F)(F)C(F)(F)C(F)(F)C(F)(F)C(F)(F)C(F)(F)F | inactive | 3.97 µM (active) |
| NC(=O)N(O)[C@@H]1C=C[C@H](Oc2cccc(Oc3ccc(F)cc3)c2)C1 | – | 5.68 µM (active) |
| CC[C@H](C)[C@@H](C(=O)O)n1sc2ccccc2c1=O | inactive | – |
| Cc1oc(-c2ccccc2)nc1CCOc1ccc(C[C@H](Nc2ccccc2C(=O)c2ccccc2)C(=O)O)cc1 | inactive | – |
| CC#C[C@]1(O)CC[C@H]2[C@@H]3CCC4=CC(=O)CCC4=C3[C@@H](c3ccc(N(C)C)cc3)C[C@@]21C | – | 19.4 µM (active) |
| COCC(C)O (stereo not given) | inactive | – |
| COC(=O)CCCCC(=O)OC | inactive | – |
